Source: PubChem
SARS PLpro yeast = inhibitors of SARS-CoV papain-like protease in yeast; S. cerevisiae expressing SARS-CoV PLpro, growth rescue; Potency, µM (titrated, usually from 32.9 µM), without a hit: at the highest dose activity, positive = growth rescue, most hits filed as activators; actives 0.19% (n = 330,000); AID 485353; also: potency is read from the fitted curve at half-maximal effect; 0% is about no effect; nearly all actives have a fitted effect of over 55% in size
Shiga inhibitor = blocks Shiga toxin action in Vero cells | Vero cells, Shiga toxin protein synthesis inhibition reporter | inhibition, % at 38.7 µM | actives 9.2% (n = 290,000) | AID 2315; in the data active = inhibition mostly above about 28%, no sharp cut-off; inactive = mostly below about 43%; also: 0% is about no effect
CHX counter = affects cycloheximide protein synthesis inhibition readout, counter-screen. AID 2314. actives 12% (n = 300,000). max response, %. cell reporter, cycloheximide protein synthesis inhibition counterscreen; in the data active = max response mostly above about 13%, no sharp cut-off; inactive = mostly below about 14%; also: read at 38.3 µM for the half of the compounds with a filed dose; 0% is about no effect
NS1 inh = blocks influenza NS1 protein function; Potency, µM (doses to about 46.1 µM), without a hit: at the highest dose activity, positive = more growth; actives 0.4% (n = 270,000); also: potency is read from the fitted curve at half-maximal effect; actives are rising curves; nearly all actives have a fitted effect of over 50% in size
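Read-out: OD600 growth recovery of NS1-expressing budding yeast. Cells grown overnight at 30C in -URA glucose medium, washed, resuspended and diluted 1:100 in 2% galactose assay medium, pH 6.0. Same strain lacking NS1 served as positive control.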
* = called active by the depositor; ? = inconclusive; . = no result given. Only some compounds are listed: those with a hit (about 12% of all), similar ones and a draw of the others. Unless noted, calls follow the shape of the full dose curve.

SMILES	SARS PLpro yeast	Shiga inhibitor	CHX counter	NS1 inh
CCc1ccc(-c2cc3c(=O)n(CC(=O)NCCCN4CCN(C)CC4)ncn3n2)cc1	?	36*	24*	-14%
CCCC(=O)Nc1ccc2c(c1)nc(CCNC(=O)c1ccccc1)n2C	12%	-12	-4	10%
N#Cc1ccc(/C=N/NC(=O)c2ccccc2F)cc1	-15%	13	12	-2%
CCc1nc(Nc2cccc(F)c2)c2oc3ccccc3c2n1	3%	11	1	-8%
O=C(Nn1cc(C(=O)Nc2ccc(F)cc2F)c2ccccc2c1=O)c1cnccn1	-7%	-2	-5	.
COC(=O)C(CC(=O)c1ccc(Cl)cc1)c1ccc(C(C)C)cc1 (configuration not stated)	-19%	70*	37*	-16%
O=C(C1=C(O)C(=O)N(CCN2CCOCC2)C1c1ccccn1)c1cccs1 (configuration not stated)	-1%	36*	28*	16%
CCC(=O)Nc1ccc(S(=O)(=O)NCc2ccco2)cc1	1%	-9	-7	8%
Cc1cc(N2CCC3(CC2)OCCO3)n2nc(C)c(-c3ccc(Cl)cc3)c2n1	.	.	.	-5%
C/C(N)=C(/C#N)C(=O)CSc1nnc(NC(C)C)s1	-4%	58*	30*	6%
CC1CCc2c(C(=O)Nc3nccs3)csc2C1 (configuration not stated)	-28%	69*	37*	-156%
CCCCOC(=O)Nc1ccc(C(N)=O)cc1	-14%	76*	37*	-9%
COc1cccc(/C=N\NC(=O)Cn2nnc3ccccc32)c1O	0%	76*	27*	3%
COc1ccc2c(c1)c(/C=N/Nc1ccc(C(=O)O)cc1)c(C)n2C	-4%	70*	43*	1%
CCOc1cc(C(=O)Nc2nnc(S(=O)(=O)N3CCOCC3)s2)cc(OCC)c1OCC	1%	17	-2	3%
CC(C)(CN1CCNCC1)NS(=O)(=O)c1ccc(Cl)cc1	-8%	.	.	.
O=C(c1ccccc1)N(C1=NCCCCS1)c1ccccc1	27%	13	4	16%
CC(C)(C)c1cc(NC(=O)Nc2ccc(Br)cc2Cl)no1	-1%	61*	16*	8%
Cn1cnnc1SCC(=O)Nc1nc(-c2ccc(F)cc2)cs1	-5%	13	10	.
Cc1ccc(NC(=O)COc2ccc(Br)cc2CO)cc1	-7%	69	26*	-72%
CCc1noc(C)c1C(=O)Nc1nc(-c2ccc(Cl)cc2Cl)cs1	-6%	-8	-3	11%
CN(C)C(=O)CCc1ccc2c3c([nH]c2c1)[C@]1(CCc2ccccc2)[C@@H](C(=O)N2CCCCC2)C[C@H](CC(=O)NCCc2ccccn2)C(=O)N1CC3	5%	.	.	.
O=C(NCc1ccc(F)cc1)C(=O)NCC(c1ccco1)N1CCOCC1 (configuration not stated)	-1%	-8	-2	.
COc1ccccc1C1=NN(C(=O)c2ccccc2)C(c2ccc(Br)cc2)C1 (configuration not stated)	1%	9	17*	-1%
CCOc1ccc(NS(=O)(=O)c2cc(NC(=O)c3ccc(C)cc3)ccc2Cl)cc1	-23%	-14	17*	-2%
SMILES	SARS PLpro yeast	Shiga inhibitor	CHX counter	NS1 inh
COc1ccccc1OC(=O)Nc1ccc(Cl)cc1	0%	58*	32*	-3%
O=C1CCC(=O)N1OCCCOc1ccc(Br)cc1Cl	-10%	18	30*	-30%
O=C(NC(=S)Nc1cccc([N+](=O)[O-])c1)c1ccco1	17%	-10	6	13%
Cc1ccc(NC(=O)COC(=O)c2ccc(C)c(S(=O)(=O)N3CCOCC3)c2)cc1	-2%	.	.	.
CCn1cc(C(=O)NC(=S)Nc2cccc(O)c2)cn1	-2%	58*	28*	1%
C(=N\c1nccs1)/c1c[nH]c2ccccc12	.	-16	-2	-8%
Nc1ccc(Nc2nc(-c3cc4ccccc4oc3=O)cs2)cc1	-1%	116*	43*	17%
O=c1c2ccccc2nc(SCc2ccccc2)n1Cc1ccco1	-4%	110	36*	-14%
O=C(Cn1c(=O)c(CNc2ccccc2)cc2cc3c(cc21)OCCO3)Nc1ccccc1Cl	.	21	13	.
COc1ccccc1C(=O)NC(=O)CSc1nnc(SC)s1	4%	.	.	.
N#C/C(=N/Nc1ccccc1[N+](=O)[O-])C(N)=S	-17%	28	5	-58%
O=C(Cn1cncn1)NCc1cc(F)ccc1F	1%	-6	1	-5%
COc1cccc(NC(=O)CCS(=O)(=O)c2cccs2)c1	-2%	78*	47*	1%
Cc1c(Br)c([N+](=O)[O-])nn1CC(=O)N1CCc2ccccc2C1	-1%	-1	-3	6%
Cc1nc(NC(=O)c2ccccc2)sc1C	-3%	.	27*	-14%
COc1ccc(NCc2nc3ccccc3n2CCOc2ccccc2)cc1	-23%	84*	47*	6%
Cc1nn(C2CCS(=O)(=O)C2)c(Cl)c1/C=C/C(=O)OCC(=O)Nc1ccccc1OC(F)F (configuration not stated)	-4%	-20	-2	-10%
CCc1ccc(C(=O)NC2CCCCC2)s1	1%	67*	53*	-10%
